Compound activity (PubChem)
The list is not random: actives were taken first. Their share in the collection is about 2.5%.
D2 PAM-1: positive allosteric modulators of human D2 dopamine receptor; P14416; HEK293 T-REx D2, calcium flux, EC20 dopamine potentiation; potentiation, % at 10 µM; 340,000 tested, 0.34% active;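 active means potentiation over 3 SD above the plate norm, cut at about 30% in these data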; further: 0% is about no effect
Target sequence (P14416 whole entry, looked up): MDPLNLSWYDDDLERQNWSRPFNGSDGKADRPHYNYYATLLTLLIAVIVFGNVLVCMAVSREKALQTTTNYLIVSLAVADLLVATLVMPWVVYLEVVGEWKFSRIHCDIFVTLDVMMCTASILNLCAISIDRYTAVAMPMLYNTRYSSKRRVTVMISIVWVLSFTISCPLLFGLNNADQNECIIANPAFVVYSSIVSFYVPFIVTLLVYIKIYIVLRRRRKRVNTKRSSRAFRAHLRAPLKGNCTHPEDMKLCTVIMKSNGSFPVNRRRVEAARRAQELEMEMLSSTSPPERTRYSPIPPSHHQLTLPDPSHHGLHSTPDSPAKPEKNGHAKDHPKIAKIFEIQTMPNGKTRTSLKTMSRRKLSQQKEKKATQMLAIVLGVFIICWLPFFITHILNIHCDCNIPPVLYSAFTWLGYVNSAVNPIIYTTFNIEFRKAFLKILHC
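Tetracycline-induced HEK293 T-REx cells force-coupled to calcium signalling expressed D2; compounds were pin-added after a 10 s baseline, read kinetically 180 s, then an EC20 dopamine challenge followed with a further 180 s calcium read.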
D2 antag: D2 dopamine receptor (human) antagonism. P14416. HEK293 TREx D2 cells, calcium flux, dopamine EC80. inhibition, % at 10 µM. 340,000 tested, 2% active; in the data active means inhibition above about 30%; inactive means below that, where a call was filed; further: 0% is about no effect
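Calcium flux kinetic readout in an inducible HEK293 TREx D2 line plated overnight at 30 C. After 180 s compound exposure, an EC80 dopamine challenge follows with another 180 s kinetic read to detect antagonism.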
Anesthetic bind: candidate novel general anesthetic via apoferritin binding; P02791; Potency, µM (top dose mostly 77.5 µM), inactives show at the highest dose activity change, negative = displacement, actives largely listed as inhibitors; 350,000 tested, 0.074% active; apoferritin/1-aminoanthracene competitive binding, fluorescence; AID 485281; active means well fitted inhibition curve with a large enough effect; inconclusive means small, poorly fitted or top-dose-only effect; inactive means no such curve, though single readings can be large or run the other way; further: potency means the concentration at half of the fitted maximal effect; on the % scale 0 is the no-effect control and ±100 the full control effect; nearly all actives have a fitted effect of over 20% in size
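Concentration-response curves derived by four-parameter Hill fitting of normalized fluorescence, where compounds displaced 1-AMA from 10 uM horse apoferritin following a brief 10 min room-temperature incubation; propofol titration acted as positive control.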
D2 ag-1: activates the human D2 dopamine receptor. AID 485358. P14416. 340,000 tested, 0.53% active. HEK293 T-REx D2 cells, calcium flux agonist mode. activation, % at 2 µM;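 active means activation over 3 SD above normal in the single-dose calcium agonist read, cut at about 30% in these data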; further: 0% is about no effect
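Tetracycline-induced HEK293 Trex cells with D2 receptor force-coupled to calcium signaling, plated overnight at 30 C and loaded with no-wash calcium dye. Calcium flux read kinetically for 180 s after compound addition; responses flag agonists.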
D2 ag-2: agonists of human D2 dopamine receptor (beta-arrestin) | DiscoveRx PathHunter D2 beta-arrestin, luminescence, 90 min; 100% = 57 uM dopamine signal | activation, % (no concentration beside the values) | 360,000 tested, 0.084% active; in the data active means activation above about 40%; inconclusive means between about 15% and that limit
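DiscoveRx PathHunter D2 beta-arrestin cells (2,100/well) attached overnight, then compound-stimulated 90 min at 37 C in HBSS/10 mM HEPES/0.1% Tween-20 buffer; beta-galactosidase complementation read by luminescence after 1 h at ambient temperature. Dopamine 57 uM final (EC100) as control.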
D2 PAM-2: potentiates the human D2 dopamine receptor allosterically; DiscoveRx D2 beta-arrestin cells, luminescence, 90 min; 100% = 57 uM dopamine signal; potentiation, % (concentration not given with the values); 360,000 tested, 0.23% active; in the data active means potentiation above about 50%; inconclusive means mostly about 30% to 49%
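D2 cells co-treated with compound plus 50 nM dopamine (EC20) for 90 min at 37 deg C to detect potentiation. Beta-arrestin recruitment was read as enzyme-fragment luminescence after 1 h at ambient temperature. Full response was set by 57 uM dopamine.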
Starred values were filed as active, the others as inactive; ? = inconclusive; nt = no result given.

SMILES	D2 PAM-1	D2 antag	Anesthetic bind	D2 ag-1	D2 ag-2	D2 PAM-2
O=C(CCCN1CCC(O)(c2cccc(C(F)(F)F)c2)CC1)c1ccc(F)cc1	17	9	nt	1	-4	-34
COc1cccc(NC(=O)[C@H](NC(=O)[C@@H]2Cc3ccccc3CN2)c2ccccc2)c1	-20	25	-19%	1	-2	-29
CC1CCCN(C2=C(Cl)C(=O)N(c3cccc(Cl)c3)C2=O)C1 (configuration not stated)	1	44*	-16%	1	-3	-5
CC1CCCC(C)N1C(=O)c1ccc(S(=O)(=O)NCc2ccco2)cc1 (configuration not stated)	nt	37*	-9%	-3	0	-6
O=C(Nc1nnc(SCC(=O)N2CCCCC2)s1)c1ccc(F)cc1F	-3	55*	6%	0	3	1
Cc1ccc(C(=O)N/N=C\c2cc3c(cc2Br)OCO3)s1	-31	66*	-3%	-1	-3	-10
C=CCN(c1ccc(C(=O)Nc2cccc([N+](=O)[O-])c2)cc1)S(C)(=O)=O	-29	37*	-12%	0	2	-17
Cc1ccc(C(=O)NC(=S)Nc2ccc3[nH]c(=O)[nH]c3c2)cc1	3	46*	9%	-1	1	-12
O=C(O)CC(c1ccc(Br)cc1)N1Cc2ccccc2C1=O (configuration not stated)	1	42*	6%	0	-2	1
CCOC(=O)CSc1nnc(-c2cccs2)n1-c1ccccc1	32*	-7	-15%	-1	-3	7
Fc1ccc(Oc2nnnn2-c2ccccc2)cc1	6	-3	-8%	0	-2	-18
Cc1c(Cl)c(C(=O)NNC(=S)NCc2ccco2)nn1C	2	35*	5%	0	-1	-1
CC(=O)c1ccc(N2CCN(C(=O)CN3C(=O)NC4(CCCCC4)C3=O)CC2)c(F)c1	-2	31*	nt	0	1	-1
CC1CCCCC1NC(=O)CSc1nnnn1-c1ccccc1 (configuration not stated)	7	-10	7%	0	-2	12
O=C(O)c1ccc2c(=O)n3c(nc2c1)/C(=C/c1ccc(C(F)(F)F)cc1)CC3	-1	13	3%	0	-1	1
O=C(Nc1ccc(N2CCOCC2)c(Cl)c1)c1cccnc1Cl	7	-24	2%	0	0	12
CCO[C@H]1OC(C(=O)Nc2ccccc2)=C[C@@H](c2csc3ccccc23)[C@@H]1CCCO	3	-17	-2%	0	-1	-1
Cc1cn([C@H]2C[C@H](O)[C@@H](/C=C/C(=O)NCc3cccc4ccccc34)O2)c(=O)[nH]c1=O	nt	nt	nt	nt	-4	-1
COC(=O)[C@]1(Cc2ccccc2)N[C@H](CN(C)C(=O)NC(C)C)[C@@H]2C(=O)N(Cc3ccccc3)C(=O)[C@@H]21	nt	nt	nt	nt	-3	-4
CCCC[n+]1ccn(C2=C([O-])c3ccccc3C(=O)/C2=N\S(=O)(=O)c2ccc(Cl)cc2)c1	5	34*	-2%	-1	2	7
O=C(O)c1c[nH]n2c(=S)ncnc12	nt	nt	nt	nt	-4	-12
Cc1cccc(-c2nc(CS(=O)CC(=O)NCc3cccs3)c(C)o2)c1 (configuration not stated)	3	39*	?	0	-9	-3
COc1ccc(CCNC(=O)c2ccc(Cl)cc2Cl)cc1	-6	-13	-1%	1	-3	-13
CC(C)c1ccc(NC(=O)[C@H](NC(=O)[C@@H]2Cc3ccccc3CN2)c2ccccc2)cc1	-11	33*	?	0	-3	-19
Cn1c(C(=O)N2CCCc3ccccc32)cc2sccc21	7	5	13µM*	0	-3	-14
COc1ccc(C(CNC(=O)c2oc3c(Cl)cccc3c2C)N2CCCC2)cc1 (configuration not stated)	-21	39*	nt	0	-4	-45
CCCCCC(=O)N/N=C(\C)c1ccc(N2CCCCC2)cc1	11	-1	-14%	0	-6	-5
Cc1cc(OCC(=O)Nc2cnn(CCCC(=O)O)c2)ccc1[N+](=O)[O-]	15	13	-1%	0	-4	-1
